High-throughput results deposited in PubChem by several laboratories.
Rows were chosen to be rich in hits. Some 3.4% of all compounds tested hit in one or more screens of this group.
HSP90 inh: inhibitors of HSP90 luciferase refolding in rabbit reticulocyte lysate | AID 1789 | 290,000 compounds, 0.91% hits | luciferase refolding luminescence, 3 h | inhibition, % at 5.6 µM;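 active = inhibition above the screen-wide mean plus 3 SD, computed separately per campaign, cut at about 16% in these data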;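 note: inhibitors lower the luminescence because luciferase stays unfolded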
HSF1 inh: HSF1 inhibition. NIH3T3-HGL HSE-luciferase, MG132-induced, luminescence 8 h; hits give low values. activity change, negative = inhibition, % at 7.5 µM (by protocol). 300,000 compounds, 0.77% hits. AID 2098;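 active = more than half of replicate wells show activity change below -50%, luminescence cut by over half; inconclusive = some wells, but at most half, below -50%; inactive = no replicate well below -50%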;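 note: luciferase reports HSF-1 transcriptional activity via heat shock element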
PG9 Ab binder: PG9 antibody binding by small molecule. 360,000 compounds, 0.43% hits. TR-FRET gp120-PG9 antibody binding. AID 624416. inhibition, % at 6.7 µM; in the data active = inhibition above about 8.5%
FXN GAA850 act: frataxin GAA850 promoter activation | 360,000 compounds, 0.56% hits | HEK293 lucGAA850 FXN promoter luciferase reporter, 24 h; percent of 10 µM SAHA response | activation, % at 6 µM;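 active = activation above the average of all compounds screened plus 3 SD, cutoff fixed separately per campaign, cut at about 7.5% in these data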
AI-2 QS mod: modulators of Vibrio harveyi AI-2 quorum sensing system | AID 2094 | activity change, % at 7.5 µM | Vibrio harveyi JMH597 AI-2 luminescence/OD600 ratio, 9 h; hits give low values; strain lacks LuxN and CqsS sensors; 0 = neutral-control median | 300,000 compounds, 0.4% hits; in the data active = activity change below about -75%, passing the limit was not always enough; inconclusive = no clear call, values can overlap the other calls;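 note: luminescence divided by OD600 gain over 9 h not by final OD600 alone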
SMARCA2 activ: SMARCA2 function activation, primary screen; MG213 cells, MMTV-luciferase reporter, dexamethasone, overnight; 370,000 compounds, 1% hits; activation, % at 9.1 µM; in the data active = activation above about 7.8%
GAA30 counter: counter-screen for GAA850 frataxin promoter activators: GAA30 promoter activation; shares compounds with FXN GAA850 act; activation, % at 6 µM; 1,900 compounds, 66% hits; AID 588350; HEK293 lucGAA30 FXN promoter luciferase, 24 h; DMSO = 0%, 5 µM ipriflavone = 100%;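 active = mean activation above the mean of solvent-only control wells plus 3 SD, cut at about 22% in these data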;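 note: counterscreen of GAA850 promoter hits where activity marks nonselective or luminescence artifacts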
FXN GAA850 conf: GAA850 FXN promoter activation confirmation. shares compounds with FXN GAA850 act. HEK293 lucGAA850 FXN promoter luciferase reporter, 24 h; 100% = activation by SAHA. activation, % at 6 µM. 1,900 compounds, 86% hits. AID 588351;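 active = mean activation above a set limit taken from the primary screen, cut at about 8% in these data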
Of the large screens only hits and unclear results are named; the others gave an inactive call (follow-up assays come after a bar, where shown).

Cc1c(Cc2ccccc2)sc(NC(=O)c2ccco2)c1C(N)=O	FXN GAA850 act 8.8 | GAA30 counter 38 | FXN GAA850 conf 11
COc1ccc(C(=O)OCCCN(C)C2CN(Cc3cn(Cc4ccccc4C(F)(F)F)nn3)S(=O)(=O)C2)cc1OC (stereo not drawn)	none (no result: HSP90 inh, HSF1 inh, PG9 Ab binder, FXN GAA850 act, AI-2 QS mod)
COc1ccc(NC(=O)C2CCN(S(=O)(=O)c3cccc4cccnc34)CC2)cc1	none
O=C(NC1CCCC1)c1cc(-c2cccs2)on1	FXN GAA850 act 18 | GAA30 counter 159 | FXN GAA850 conf 92
Cc1nc(/N=C(\N)NC(=O)c2ccccc2)nc2ccccc12	FXN GAA850 act 8.3 (no result: PG9 Ab binder, SMARCA2 activ) | GAA30 counter 97.2 | FXN GAA850 conf 32.5
Cc1ccc(S(=O)(=O)N2CC3(O)CN(C(=O)OC(C)C)N(C(=O)OC(C)C)CC3(OC(=O)Nc3cccs3)C2)cc1 (stereo not drawn)	none (no result: HSP90 inh, HSF1 inh, AI-2 QS mod)
Nc1ccc2cc3[nH]c4cc(N)ccc4c3nc2c1	FXN GAA850 act 12 (no result: HSP90 inh, HSF1 inh, AI-2 QS mod) | GAA30 counter inactive | FXN GAA850 conf inactive
CCOC(=O)[C@@H](C)N(Cc1ccc(OC)cc1)S(=O)(=O)N(Cc1ccccc1)[C@H](C(=O)OC)C(C)C	FXN GAA850 act 11 (no result: HSP90 inh, HSF1 inh, AI-2 QS mod) | GAA30 counter inactive | FXN GAA850 conf 21
COC(=O)[C@@]12CCCCC3=C1N(CCC3)C(=O)[C@H]2CC(=O)NCc1ccc(OC)c(OC)c1	none (no result: HSP90 inh, HSF1 inh, PG9 Ab binder, FXN GAA850 act, AI-2 QS mod)
COC(=O)[C@]1(CNC(=O)C(C)(C)C)CC(=O)N(Cc2ccc(Cl)cc2)[C@@H]1c1ccc(OC)cc1	none (no result: HSP90 inh, HSF1 inh, PG9 Ab binder, FXN GAA850 act, AI-2 QS mod)
CCCN1C(=O)/C(=C/c2cc(C)n(C)c2C)SC1=Nc1ccc(OC)cc1	FXN GAA850 act 15.4 | GAA30 counter inactive | FXN GAA850 conf 11.9
COc1ccccc1C(=O)Nc1ccc(C(=O)/C=C/c2cccs2)cc1	FXN GAA850 act 8.5 | GAA30 counter 22 | FXN GAA850 conf 13
CCCCCCCCNS(=O)(=O)/C=C/c1ccc(OC)cc1CNC(=O)OC(C)(C)C	none (no result: HSP90 inh, HSF1 inh, PG9 Ab binder, FXN GAA850 act, AI-2 QS mod)
CCCCCCCCN1C(=O)N2Cc3ccc(C)cc3C2CS1(=O)=O (stereo not drawn)	none (no result: HSP90 inh, HSF1 inh, PG9 Ab binder, FXN GAA850 act, AI-2 QS mod)
OC1OC2COC(c3ccccc3)OC2C(O)C1O (stereo not drawn)	none (no result: HSP90 inh, HSF1 inh, FXN GAA850 act, AI-2 QS mod)
COc1cc(/C=C2\SC(=S)N(N3CCOCC3)C2=O)ccc1O	none
Cc1ccnc(NC(=O)CNC(=O)COc2ccccc2)c1	FXN GAA850 act 7.9 (no result: HSP90 inh) | GAA30 counter 99.9 | FXN GAA850 conf 40.0
Nc1nc(N)c2cc(S(=O)(=O)c3ccc4ccccc4c3)ccc2n1	none (no result: HSP90 inh, HSF1 inh, AI-2 QS mod)
COc1ccccc1Oc1coc2cc(O)ccc2c1=O	none
Cn1cccc1Cc1nnc(SCC(=O)Nc2nc3ccccc3s2)n1CCc1ccccc1	none (no result: HSF1 inh, PG9 Ab binder, AI-2 QS mod, SMARCA2 activ)
O=[N+]([O-])c1cc(S(=O)(=O)C(F)(F)F)ccc1Sc1nc2ccccc2s1	HSF1 inh inconclusive, FXN GAA850 act 13 | GAA30 counter inactive | FXN GAA850 conf 38
COc1ccc(OC)c(C(=O)CSc2nnc(C3CC3)n2C2CC2)c1	none (no result: HSP90 inh, HSF1 inh, AI-2 QS mod)
Cn1c(NC(=S)Nc2ccccc2)nc2ccccc21	FXN GAA850 act 8.2 | GAA30 counter 85 | FXN GAA850 conf 27
Cn1c(CNc2ccc(O)cc2)nc2ccccc21	FXN GAA850 act 8.3 | GAA30 counter 86 | FXN GAA850 conf 26
CCc1ccc2oc(-c3cc(N)cc(C)c3O)nc2c1	FXN GAA850 act 7.7 (no result: HSF1 inh, AI-2 QS mod) | GAA30 counter 81 | FXN GAA850 conf 40
COc1ccccc1/C=N/Nc1nncc2ccccc12	FXN GAA850 act 8.2 (no result: HSF1 inh) | GAA30 counter 104.2 | FXN GAA850 conf 35.7
CC(=O)OCC(=O)N1CCN(C(=O)C(=O)c2cccc(C(F)(F)F)c2)CC1	none (no result: HSP90 inh, HSF1 inh, FXN GAA850 act, AI-2 QS mod)
c1ccc(CSc2nc3ccccc3[nH]2)cc1	FXN GAA850 act 7.9 | GAA30 counter 91.2 | FXN GAA850 conf 29.2
COC(=O)c1ccc2c(C(C)c3ccccc3O)c[nH]c2c1 (stereo not drawn)	none (no result: HSP90 inh, HSF1 inh, PG9 Ab binder, FXN GAA850 act, AI-2 QS mod)
O=C(Nc1ccc(F)c(Cl)c1)c1cc(C2CCCN(C(=O)c3cccs3)C2)on1 (stereo not drawn)	none (no result: HSP90 inh, HSF1 inh, AI-2 QS mod)
COC(=O)c1sccc1NC(=O)COc1ccccc1Cl	FXN GAA850 act 7.9 | GAA30 counter 81 | FXN GAA850 conf 29
CCOC(=O)[C@@H](C)NS(=O)(=O)N(Cc1ccccc1)[C@H](C(=O)OC)C(C)C	none (no result: HSP90 inh, HSF1 inh, AI-2 QS mod)
CCC(=O)Nc1ccc(C(=O)Cn2ncc(Cl)c(Cl)c2=O)cc1	FXN GAA850 act 8.7 | GAA30 counter 22 | FXN GAA850 conf 11
Nc1[nH]c(C(=O)c2ccccc2)c(-c2ccc3ccccc3c2)c1C(=O)NCc1ccc(F)cc1	none (no result: HSP90 inh, HSF1 inh, FXN GAA850 act, AI-2 QS mod)
CCOC(=O)C1=C(CSc2nc(-c3ccccc3)ccc2C#N)OC(N)=C(C#N)C1c1ccc(OC)cc1 (stereo not drawn)	FXN GAA850 act 8.9 | GAA30 counter 66 | FXN GAA850 conf 25
Cc1c(Cl)ccc2sc(NC(=O)c3ccco3)nc12	FXN GAA850 act 7.7 | GAA30 counter 105 | FXN GAA850 conf 38
CC(=O)C1(C(=O)Nc2cc(C)cc(C)c2)CC(c2ccccn2)=NO1 (stereo not drawn)	none (no result: HSP90 inh, HSF1 inh, PG9 Ab binder, FXN GAA850 act, AI-2 QS mod)
O=C(O)c1ccc(N/N=C/c2ccc(-c3ccccc3)cc2)cc1	FXN GAA850 act 8.7 | GAA30 counter 88 | FXN GAA850 conf 31
O=C1CN(c2nc(-c3cccnc3)nc3sc4c(c23)CCCC4)CCN1	FXN GAA850 act 10 | GAA30 counter inactive | FXN GAA850 conf 21
CN1CCCCC(NC(=O)c2c(F)cccc2F)C1=O (stereo not drawn)	none (no result: HSP90 inh, HSF1 inh, FXN GAA850 act, AI-2 QS mod)
OC(c1ccc(-c2ccccc2)cc1)c1ncc(-c2ccccc2)[nH]1 (stereo not drawn)	none (no result: HSP90 inh, HSF1 inh, AI-2 QS mod)
O=C(NCCCn1ccnc1)c1cc(-c2cccs2)on1	FXN GAA850 act 41 | GAA30 counter 159 | FXN GAA850 conf 114
CC(=O)c1cccc(NC(=O)/C=C/c2ccc([N+](=O)[O-])s2)c1	none
CCOc1ccccc1C(=O)N/N=C/c1c[nH]c2ccccc12	FXN GAA850 act 8.2 | GAA30 counter 27 | FXN GAA850 conf 8.9
COc1c(O)ccc(/C=N/NC(=O)c2ccc3c(c2)OCCO3)c1[N+](=O)[O-]	FXN GAA850 act 7.7 (no result: HSF1 inh) | GAA30 counter 71 | FXN GAA850 conf 19
CC(C)(C)OC(=O)N1C[C@@]23C[C@H](c4cccc(F)c4)[C@@H](C[C@@H]2S1(=O)=O)O3	none (no result: HSP90 inh, HSF1 inh, FXN GAA850 act, AI-2 QS mod)
O=C1C(=Cc2ccccn2)CCc2ccccc21	FXN GAA850 act 7.8 (no result: HSP90 inh, HSF1 inh, AI-2 QS mod) | GAA30 counter 102.8 | FXN GAA850 conf 30.5
COc1ccc(OC)c(S(=O)(=O)Nc2cccc3ccccc23)c1	none (no result: HSP90 inh)
COc1ccc(Cn2nnc3c(=O)[nH]c(C(=O)NCCc4ccc(F)cc4)nc32)cc1OC	FXN GAA850 act 19.7 | GAA30 counter inactive | FXN GAA850 conf 9.0
CC1(C)C(=O)NCCN1C(=O)CCC(=O)O	FXN GAA850 act 7.9 | GAA30 counter inactive | FXN GAA850 conf inactive
